Here are results for 31 compounds from the supplement of paper PMC13380429.

Each structure is given as a SMILES string.

The test system of assay [1] is Vero E6 infected with SARS-CoV-2. Briefly: morphology score (similarity to uninfected cells); higher = more like uninfected cells. The following applies: 24 h.
For assay [2] the test system is unchanged. Briefly: SARS-CoV-2 infection rate relative to infected DMSO; higher = more infection, active = 60 or less. The following applies: 24 h.

With `CCOC(=O)c1ccc(OC(=O)CCCCCNC(=N)N)cc1` [gabexate] (10 µM), in assay [1], the morphology score turned out to be 0.0775. Further, the SARS-CoV-2 infection rate in assay [2] was 102% (inactive).

`Cn1cc([S+](C)[O-])c(=O)c2ccc(F)cc21` (configuration not stated) [flosequinan] (10 µM) returned a morphology score in assay [1] of 0.195. Also, the SARS-CoV-2 infection rate in assay [2] was 96.5% (inactive).

`O=C(NC[C@H](O)CN1CCc2ccccc2C1)c1cc(NC2COC2)ncn1` (10 µM): in assay [1], the morphology score is -0.0443. Also, the SARS-CoV-2 infection rate in assay [2] was 100% (inactive).

In assay [1], `CCC1=C(C)CN(C(=O)NCCc2ccc(S(=O)(=O)NC(=O)N[C@H]3CC[C@H](C)CC3)cc2)C1=O` [glimepiride] (10 µM) came in with a morphology score of 0.152. Besides, the SARS-CoV-2 infection rate in assay [2] is 99% (inactive).

`Cc1cc2ncc(C(=O)NCC(C)(C)NCC(=O)N3CCC[C@H]3C#N)cn2n1` [anagliptin] (10 µM): the morphology score in assay [1] is -0.112. Moreover, the SARS-CoV-2 infection rate in assay [2] is 110% (inactive).

Regarding `c1ccc(-c2ccc(CNc3nc(-c4ccccn4)nnc3-c3ccccc3)cc2)cc1` (10 µM), in assay [1], the morphology score is -0.0584. Also, the SARS-CoV-2 infection rate in assay [2] was 114% (inactive).

As for `N=C(N)SCCc1ccc(OCc2ccc([N+](=O)[O-])cc2)cc1` (10 µM), in assay [1], the morphology score was 0.268. Also, in assay [2], the SARS-CoV-2 infection rate is 85.5% (inactive).

`Cc1ncc([N+](=O)[O-])n1CCO` [metronidazole] (10 µM): the morphology score in assay [1] is -0.0912. In assay [2], the SARS-CoV-2 infection rate was 118% (inactive).

`CCCN(CCC)C1Cc2cc(OC)c(OC)cc2C1` (10 µM) showed a morphology score in assay [1] of 0.231. The SARS-CoV-2 infection rate in assay [2] was 109% (inactive).

Compound `Oc1ccc(-c2c(-c3ccccc3)nn3c(C(F)(F)F)cc(C(F)(F)F)nc23)cc1` (10 µM) showed a morphology score in assay [1] of 0.0465. In addition, in assay [2], the SARS-CoV-2 infection rate is 104% (inactive).

Compound `CC(C)N[C@H]1CCn2c(=O)[nH]c3cccc(c32)[C@@H]1O` [zilpaterol] (10 µM) had a morphology score in assay [1] of 0.19. Also, in assay [2], the SARS-CoV-2 infection rate is 106% (inactive).

For `CC1CC(OC(=O)C(O)c2ccccc2)CC(C)(C)C1` (configuration not stated) [cyclandelate] (10 µM), the morphology score in assay [1] is 0.115. Further, the SARS-CoV-2 infection rate in assay [2] is 98% (inactive).

Compound `Cc1cc(C)cc(NC(=O)Cc2ccc(OC(C)(C)C(=O)O)cc2)c1` [efaproxiral] (10 µM) yielded a morphology score in assay [1] of -0.103. Further, the SARS-CoV-2 infection rate in assay [2] is 107% (inactive).

`C[C@@H](CN1CCC(n2c(=O)[nH]c3cc(Cl)ccc32)CC1)NC(=O)c1ccc2ccccc2c1` (10 µM) registered a morphology score in assay [1] of 0.46. Besides, the SARS-CoV-2 infection rate in assay [2] is 87% (inactive).

In assay [1], `CC(C)NCCCn1c(Sc2cc3c(cc2I)OCO3)nc2c(N)ncnc21` (0.833333 µM) returned a morphology score of 0.255. The SARS-CoV-2 infection rate in assay [2] is 96.5% (inactive).

Consider `CC(C)OC(=O)[C@H](C)N[P@@](=O)(OC[C@H]1O[C@@H](n2ccc(=O)[nH]c2=O)[C@](C)(F)[C@@H]1O)Oc1ccccc1` (10 µM), for which the morphology score in assay [1] came out at 0.087. The SARS-CoV-2 infection rate in assay [2] is 108% (inactive).

`CC(=O)O[C@@]12CO[C@@H]1C[C@H](O)[C@@]1(C)C(=O)[C@H](O)C3=C(C)[C@@H](O)C[C@@](O)([C@@H](OC(=O)c4ccccc4)[C@H]21)C3(C)C` [10-deacetylbaccatin] (10 µM): in assay [1], the morphology score was 0.18. The SARS-CoV-2 infection rate in assay [2] was 109% (inactive).

Regarding `Cn1c(=O)cnn(CCCCN2CCN(c3ncccn3)CC2)c1=O` (10 µM), in assay [1], the morphology score is -0.0383. The SARS-CoV-2 infection rate in assay [2] is 115% (inactive).

With `CC(C)c1cccc2c(-c3ccccc3)cc(-c3ccc(-c4ccc(C(=O)O)cc4)[nH]3)nc12` (10 µM), in assay [1], the morphology score came to 0.104. Also, the SARS-CoV-2 infection rate in assay [2] is 87.5% (inactive).

For `CCOc1ccc2nc(S(N)(=O)=O)sc2c1` [ethoxzolamide] (10 µM), in assay [1], the morphology score was 0.205. For the same compound, the SARS-CoV-2 infection rate in assay [2] is 97.5% (inactive).

In turn, `Oc1cccc(Nc2ccc(Nc3cccc(O)c3)nn2)c1` [beta-amyloid-synthesis-inhibitor] (10 µM) returned a morphology score in assay [1] of 0.0822. In addition, in assay [2], the SARS-CoV-2 infection rate is 104% (inactive).

In turn, `COc1ccccc1N1CCN(CC(O)COc2cc(OC)c(OC)c(OC)c2)CC1` (configuration not stated) [enciprazine] (10 µM) returned a morphology score in assay [1] of 0.0687. The SARS-CoV-2 infection rate in assay [2] was 110% (inactive).

`O=C(c1c(F)ccc(NS(=O)(=O)N2CC[C@@H](F)C2)c1F)c1c[nH]c2ncc(-c3cnc(C4CC4)nc3)cc12` (10 µM) had a morphology score in assay [1] of 0.162. Also, the SARS-CoV-2 infection rate in assay [2] was 103% (inactive).

In assay [1], `c1ccc(CCCN2CCN(CCOC(c3ccccc3)c3ccccc3)CC2)cc1` (10 µM) gave a morphology score of 0.239. Also, the SARS-CoV-2 infection rate in assay [2] is 94% (inactive).

As for `O=S(=O)(Cc1ccccc1)Nc1ccc(-c2ccc3c(cnn3-c3ccc(F)cc3)c2)c(C(F)(F)F)c1` (10 µM), the morphology score in assay [1] amounted to 0.22. Moreover, the SARS-CoV-2 infection rate in assay [2] is 91.5% (inactive).

Consider `CN1CCC[C@@H]1CCSc1ccc(O)cc1` (10 µM), for which, in assay [1], the morphology score was -0.0396. Besides, the SARS-CoV-2 infection rate in assay [2] is 112% (inactive).

Take `O=C(Nc1cccc(Nc2ncc(Br)c(NCCc3cnc[nH]3)n2)c1)N1CCCC1` (10 µM): the morphology score in assay [1] is -0.00186. Moreover, in assay [2], the SARS-CoV-2 infection rate is 110% (inactive).

`Cc1ncc[nH]1` [2-methylimidazole] (10 µM) registered a morphology score in assay [1] of 0.049. Further, in assay [2], the SARS-CoV-2 infection rate is 95% (inactive).

On to `COc1ccc(CNC(=O)/C=C/c2ccc3[nH]cc(CCN(C)C)c3c2)cc1` (10 µM), for which the morphology score in assay [1] amounted to 0.155. For the same compound, the SARS-CoV-2 infection rate in assay [2] is 88.5% (inactive).

`C#CCC(Cc1cnc2nc(N)nc(N)c2n1)c1ccc(C(=O)N[C@@H](CCC(=O)O)C(=O)O)cc1` (some centres not stated) [pralatrexate] (10 µM): the morphology score in assay [1] was determined as 0.042. Moreover, the SARS-CoV-2 infection rate in assay [2] is 104% (inactive).

Consider `Cc1cccc(Cc2c[nH]cn2)c1C` [detomidine] (10 µM), for which the morphology score in assay [1] was -0.193. Further, the SARS-CoV-2 infection rate in assay [2] is 116% (inactive).
